Values joined by “and” are separate entries in the source; they are usually repeats but may differ in a detail not shown here. Equal entries are not always repeated. Screen size: about 5,500 compounds; about 2,000 (36%) were called active. Inconclusive results (about 18%) are left out. Cut-off read from the data, not from the text of the source: active = normalized growth mostly below about 0.91 (no sharp cut-off); inconclusive = no clear call, values can overlap the other calls; inactive = mostly above about 0.92. This is one part of the list.
Assay: chemical genetic growth profiling, strain panel (AID 1159580);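 note: tested at 20 µM; growth read once vehicle control cultures reached saturation at 30 °C; 1 = growth at the plate median or of vehicle wells; lower values mean less growth of the strain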
Conditions: S. cerevisiae deletion strains, growth OD

Measured: normalized growth

c1ccc([C@H]2CN3CCSC3=N2)cc1
inactive: locus YAL013W, strain DEP1, stronger effect = lower value 1.01 | locus YAL021C, strain ccr4, stronger effect = lower value 1.01 | locus YAL026C, strain drs2, stronger effect = lower value 1.01 | locus YAL030W, strain snc1, stronger effect = lower value 1.01 | locus YBL061C, strain skt5, stronger effect = lower value 1.01 | locus YBR009C, strain hhf1, stronger effect = lower value 1.01 | locus YBR021W, strain FUR4, stronger effect = lower value 0.956 | locus YBR023C, strain chs3, stronger effect = lower value 1.01 | locus YBR171W, strain sec66, stronger effect = lower value 1.02 | locus YBR229C, strain ROT2, stronger effect = lower value 1.01 | locus YBR231C, strain swc5, stronger effect = lower value 1 | locus YBR279W, strain paf1, stronger effect = lower value 1.02 | locus YCL011C, strain gbp2, stronger effect = lower value 1.01 | locus YCL016C, strain dcc1, stronger effect = lower value 1.01 | locus YCL029C, strain bik1, stronger effect = lower value 1.01 | locus YCL061C, strain MRC1, stronger effect = lower value 0.996 | locus YCL069W, strain vba3, stronger effect = lower value 1 | locus YCR088W, strain abp1, stronger effect = lower value 1 | locus YDL005C, strain med2, stronger effect = lower value 0.976 | locus YDL035C, strain GPR1, stronger effect = lower value 1.01 | locus YDL040C, strain nat1, stronger effect = lower value 1.01 | locus YDL074C, strain BRE1, stronger effect = lower value 1 | locus YDL101C, strain DUN1, stronger effect = lower value 1 | locus YDL134C, strain PPH21, stronger effect = lower value 1.01 | locus YDL185W, strain tfp1, stronger effect = lower value 1.02 | locus YDL192W, strain arf1, stronger effect = lower value 1 | locus YDR001C, strain nth1, stronger effect = lower value 0.995 | locus YDR069C, strain doa4, stronger effect = lower value 0.996 | locus YDR101C, strain arx1, stronger effect = lower value 1 | locus YDR137W, strain rgp1, stronger effect = lower value 1.04 | locus YDR150W, strain NUM1, stronger effect = lower value 1.01 | locus YDR159W, strain sac3, stronger effect = lower value 0.944 | locus YDR162C, strain NBP2, stronger effect = lower value 0.999 | locus YDR195W, strain ref2 1 | locus YDR297W, strain sur2, stronger effect = lower value 1.01 | locus YDR318W, strain mcm21, stronger effect = lower value 0.993 | locus YDR334W, strain swr1, stronger effect = lower value 0.984 | locus YDR335W, strain msn5, stronger effect = lower value 0.987 | locus YDR388W, stronger effect = lower value 1.01 | locus YDR392W, strain spt3, stronger effect = lower value 1.01 | locus YDR502C, strain sam2, stronger effect = lower value 0.993 | locus YEL003W, strain gim4, stronger effect = lower value 1.01 | locus YEL037C, strain rad23, stronger effect = lower value 1 | locus YEL061C, strain CIN8 (second series), stronger effect = lower value 0.996 | locus YEL061C, strain CIN8, stronger effect = lower value 1 | locus YER015W, strain faa2, stronger effect = lower value 1.01 | locus YER016W, strain bim1, stronger effect = lower value 1.01 | locus YER110C, stronger effect = lower value 1.02 | locus YER111C, strain swi4, stronger effect = lower value 1.01 | locus YER155C, strain BEM2 (second series), stronger effect = lower value 1.01 | locus YER155C, strain BEM2, stronger effect = lower value 0.999 | locus YER167W, strain BCK2, stronger effect = lower value 1.01 | locus YFR010W, strain ubp6, stronger effect = lower value 0.981 | locus YGL078C, strain dbp3, stronger effect = lower value 1 | locus YGL086W, strain mad1, stronger effect = lower value 1.01 | locus YGL167C, strain pmr1, stronger effect = lower value 1 | locus YGL173C, strain kem1, stronger effect = lower value 1.01 | locus YGL227W, strain vid30, stronger effect = lower value 1.02 | locus YGL240W, strain doc1, stronger effect = lower value 1 | locus YGL248W, strain PDE1, stronger effect = lower value 1 | locus YGL253W, strain hxk2, stronger effect = lower value 1.01 | locus YGR078C, strain PAC10, stronger effect = lower value 1 | locus YGR135W, strain pre9, stronger effect = lower value 0.988 | locus YGR229C, strain SMI1, stronger effect = lower value 0.994 | locus YGR252W, strain gcn5, stronger effect = lower value 1.02 | locus YHR013C, strain ard1, stronger effect = lower value 1.02 | locus YHR027C, strain rpn1, stronger effect = lower value 1.01 | locus YHR030C, strain SLT2, stronger effect = lower value 1.01 | locus YHR079C, strain IRE1 (second series), stronger effect = lower value 1 | locus YHR079C, strain IRE1, stronger effect = lower value 1.03 | locus YHR094C, strain hxt1, stronger effect = lower value 1 | locus YHR129C, strain ARP1, stronger effect = lower value 1.03 | locus YHR142W, strain chs7, stronger effect = lower value 1.05 | locus YHR200W, strain rpn10, stronger effect = lower value 1 | locus YIL066C, strain RNR3, stronger effect = lower value 1.02 | locus YIL073C, strain SPO22, stronger effect = lower value 1.05 | locus YIL125W, strain kgd1, stronger effect = lower value 1.01 | locus YIR030C, strain dcg1, stronger effect = lower value 1.01 | locus YJL092W, strain hpr5, stronger effect = lower value 1 | locus YJL095W, strain BCK1 (second series), stronger effect = lower value 1.01 | locus YJL095W, strain BCK1, stronger effect = lower value 1.01 and 1.05 | locus YJL115W, strain asf1, stronger effect = lower value 0.997 | locus YJL129C, strain trk1, stronger effect = lower value 1.02 | locus YJL134W, strain LCB3, stronger effect = lower value 1.01 | locus YJL154C, strain vps35, stronger effect = lower value 1.01 | locus YJL164C, strain tpk1, stronger effect = lower value 0.983 | locus YJL166W, strain qcr8, stronger effect = lower value 1.01 | locus YJL168C, strain set2, stronger effect = lower value 1.01 | locus YJL187C, strain SWE1 (second series), stronger effect = lower value 1.01 | locus YJL187C, strain SWE1, stronger effect = lower value 1 | locus YJR043C, strain POL32, stronger effect = lower value 1.02 | locus YJR066W, strain TOR1, stronger effect = lower value 0.976

— PubChem BioAssay AID1159580 (chemical genetic matrix, 2015)
